Measurements from PubChem BioAssay (Tox21).
Inconclusive results are not listed. Calls of active or inactive are those of the source. Unless noted, calls follow the shape of the full dose curve.

What was measured:
[1] = Nuclear factor erythroid 2-related factor 2/antioxidant responsive element (Nrf2/ARE) small molecule agonists: qHTS cell viability counter screen in human keratinocytes (AID 1919968; active = well fitted curve in the direction sought with a large enough effect in the repeat runs; an effect the other way counts as inactive or inconclusive; also: nearly all actives have a fitted effect of over 55% in size)
Outline: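 In human HaCaT keratinocytes stably expressing an ARE-driven luciferase, compound exposure lasted 23 h at 37 C under 5% CO2. Viable cells are quantified with a protease-based fluorogenic reagent (CellTiter-Fluor) read 1 h after addition.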

[2] = Nuclear factor erythroid 2-related factor 2/antioxidant responsive element (Nrf2/ARE) small molecule agonists: luciferase reporter gene qHTS assay in human keratinocytes (AID 1919969); also: nearly all actives have a fitted effect of over 35% in size; also: potency is read from the fitted curve at half-maximal effect
[3] = biological target: Gonadotropin-releasing hormone receptor (Homo sapiens) (UniProt P30968); test: Human gonadotropin-releasing hormone receptor (GnRHR) small molecule agonists, calcium flux assay in GnRHR-HEK293 cells (AID 1920063); also: nearly all actives have a fitted effect of over 35% in size
Outline: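 Intracellular calcium rise is the read-out: engineered human GnRHR HEK293 cells, dye-loaded, are exposed to DMSO-dissolved compounds and fluorescence at Ex/Em 480/540 is tracked for 3 min.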

[4] = biological target: KiSS-1 receptor (Homo sapiens) (UniProt Q969F8); test: Human kisspeptin (KISS1R) small molecule agonists, calcium flux assay in KISS1R-HEK293 cells (AID 1920064; active = well fitted curve in the direction sought with a large enough effect in the repeat runs; an effect the other way counts as inactive or inconclusive)
Outline: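 Concentration-response testing used 15 concentrations in triplicate on human KISS1R-expressing HEK293 cells. Calcium-dependent fluorescence (Ex/Em 480/540) was followed kinetically for 3 min after compound transfer.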

[5] = G protein-coupled receptor (GPCR) small molecule agonists, calcium flux assay: HEK293 wild type cell line counter screen (AID 1920065)
Outline: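 Fluorescence intensity signals activation. After overnight (18 h) culture and a 1 h calcium dye load at 37 C, compounds are added by pin tool and the plate read at 480/540 nm for 3 min in 1 s steps.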

[6] = p53 small molecule agonists, cell-based qHTS assay with human liver microsomes: qHTS cell viability counter screen (AID 1963579); also: nearly all actives have a fitted effect of over 45% in size
Outline: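 After the 460/530 nm beta-lactamase read, CellTiter-Glo was added to the same wells and luminescence measured after 30 min at room temperature, giving viability of p53RE-bla cells treated 16 h with compounds plus microsomes and NADPH.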

[7] = p53 small molecule agonists, cell-based qHTS assay with rat liver microsomes: qHTS cell viability counter screen (AID 1963580); also: nearly all actives have a fitted effect of over 45% in size
Outline: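 Cytotoxicity counter screen: intracellular ATP measured by CellTiter-Glo luminescence in the same wells as the beta-lactamase reporter read, on HCT-116 p53RE-bla cells exposed 16 h at 37 C to compounds with rat liver microsomes and NADPH, each 0.5 mg/mL final.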

[8] = p53 small molecule agonists, cell-based qHTS assay: qHTS cell viability counter screen (AID 1963581); also: nearly all actives have a fitted effect of over 45% in size
Outline: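 Luminescence from CellTiter-Glo, reflecting ATP content, serves as the cytotoxicity measure; it is taken after the 2 h reporter substrate step in HCT-116 p53RE-bla cells dosed for 16 h at 37 C.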

[9] = biological target: 5-hydroxytryptamine receptor 2A (Homo sapiens) (UniProt P28223); test: 5-hydroxytryptamine receptor 2A (HTR2A) small molecule antagonists, cell-based qHTS assay (AID 1963586); also: nearly all actives have a fitted effect of over 45% in size; also: potency is read from the fitted curve at half-maximal effect
Outline: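 CHO cells stably expressing human HTR2A were plated for 18 h at 37 C, then loaded with calcium dye for 1 h. Compounds were preincubated 5 min at room temperature before DOI (4 nM solution) was added. Kinetic fluorescence was read for 3 min.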

[10] = biological target: 5-hydroxytryptamine receptor 2A (Homo sapiens) (UniProt P28223); test: 5-hydroxytryptamine receptor 2A (HTR2A) small molecule agonists, cell-based qHTS assay (AID 1963587); also: nearly all actives have a fitted effect of over 30% in size
Outline: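 CHO cells stably expressing human HTR2A, plated 18 h, loaded with calcium dye 1 h at 37 C. Agonist mode: compounds added and intracellular calcium fluorescence recorded kinetically for 2 min at 1 sec intervals.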

[11] = biological target: Muscarinic acetylcholine receptor M1 (Homo sapiens) (UniProt P11229); test: Cholinergic receptor muscarinic 1 (CHRM1) small molecule antagonists, cell-based qHTS assay (AID 1963588); also: nearly all actives have a fitted effect of over 40% in size
Outline: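 Compounds were tested at 15 concentrations in three independent runs. Dye-loaded CHRM1-CHO cells were exposed 5 min at room temperature before stimulation by acetylcholine added at 50nM. Intracellular calcium was read kinetically on FDSS for 3 min.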

[12] = biological target: Muscarinic acetylcholine receptor M1 (Homo sapiens) (UniProt P11229); test: Cholinergic receptor muscarinic 1 (CHRM1) small molecule agonists, cell-based qHTS assay (AID 1963589); also: nearly all actives have a fitted effect of over 35% in size
Outline: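 Fluorescent calcium dye reports M1 activation in stably transfected CHO cells. Compounds, 15 concentrations, added after 1 h dye loading at 37 C; kinetic reading at 1 sec intervals.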

[13] = cAMP Responsive Elements (CRE) small molecule agonists, cell-based qHTS assay (AID 1963590)
Outline: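 Compound exposure lasted 3 h at 37 C/5% CO2 in CRE-bla HEK 293T cells grown in assay medium with 10% dialyzed FBS and 25 mM HEPES. Reporter signal came from LiveBLAzer B/G FRET substrate, 2 h, room temperature.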

[14] = cAMP Responsive Elements (CRE) small molecule antagonists, cell-based qHTS assay (AID 1963591; active = well fitted inhibition curve with a large enough effect in the signal ratio in the repeat runs, not every such curve was filed as active; the % refers to the signal ratio)
Outline: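 Stimulation used NKH477 at a final 0.25 uM for 3 h in compound-treated CRE-bla HEK293T cells, seeded 18 h beforehand. Reporter activity was measured with LiveBLAzer B/G FRET substrate after 2 h at room temperature.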

[15] = biological target: Beta-2 adrenergic receptor (Homo sapiens) (UniProt P07550); test: Adrenergic beta2 receptor (ADRB2) small molecule antagonists, cell-based qHTS assay (AID 1963592); also: series mostly up to about 92 µM; nearly all actives have a fitted effect of over 50% in size
Outline: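 Assay format: CHO-ADRB2 cells, 18-20hr seeding at 37C/5% CO2, then compound plus 1nM isoproterenol agonist mix for 0.5hr RT. Homogeneous time-resolved fluorescence cAMP detection after 1hr, expressed as 665/615 nm ratio.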

[16] = biological target: Beta-2 adrenergic receptor (Homo sapiens) (UniProt P07550); test: Adrenergic beta2 receptor (ADRB2) small molecule agonists, cell-based qHTS assay (AID 1963593);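 also: CHO cells stably overexpressing human ADRB2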
Outline: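 CHO cells stably over-expressing ADRB2 were plated overnight at 37C, then dosed with compounds plus a stimulation mix containing 100uM IBMX and 25uM Ro-20-1724 for 0.5hr at room temperature. cAMP was measured by HTRF competition, 1hr.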

[17] = biological target: D(2) dopamine receptor (Homo sapiens) (UniProt P14416); test: Dopamine D2 receptor (DRD2) small molecule agonists, cell-based qHTS assay (AID 1963594); also: nearly all actives have a fitted effect of over 35% in size
Outline: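 HEK293 cells stably expressing human DRD2, pre-treated with PDE inhibitor Ro20-1724 (0.1 mM final) and compound 10 min at room temperature, then stimulated with NKH477 (200nM […]) for 30 min. cAMP read by HTRF (665/620 nm).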

[18] = biological target: D(2) dopamine receptor (Homo sapiens) (UniProt P14416); test: Dopamine D2 receptor (DRD2) small molecule antagonists, cell-based qHTS assay (AID 1963595; active = well fitted inhibition curve with a large enough effect in the signal ratio in the repeat runs, with a control signal flat; the % refers to the signal ratio)
Outline: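 HTRF cAMP read-out at 665 and 620 nm emission (340 nm excitation). Antagonist mode: compounds were tested against 12 nM quinpirole in DRD2-HEK293 cells, with 200 nM NKH477 raising cAMP and 0.1 mM Ro20-1724 blocking its breakdown.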

Measured: Potency

KiSS-1 receptor (Homo sapiens), sequence (Q969F8 whole entry, looked up): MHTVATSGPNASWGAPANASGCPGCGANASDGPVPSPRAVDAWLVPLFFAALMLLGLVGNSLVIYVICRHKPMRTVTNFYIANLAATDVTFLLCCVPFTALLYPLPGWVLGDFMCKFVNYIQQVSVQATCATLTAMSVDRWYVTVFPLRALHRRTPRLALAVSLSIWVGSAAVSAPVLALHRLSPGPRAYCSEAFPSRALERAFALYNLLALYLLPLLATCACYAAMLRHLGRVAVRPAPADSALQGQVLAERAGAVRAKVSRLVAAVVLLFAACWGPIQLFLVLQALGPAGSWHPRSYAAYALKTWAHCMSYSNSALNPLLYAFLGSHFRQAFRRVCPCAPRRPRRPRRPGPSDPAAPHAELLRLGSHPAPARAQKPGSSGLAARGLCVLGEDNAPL
Beta-2 adrenergic receptor (Homo sapiens), sequence (P07550 whole entry, looked up): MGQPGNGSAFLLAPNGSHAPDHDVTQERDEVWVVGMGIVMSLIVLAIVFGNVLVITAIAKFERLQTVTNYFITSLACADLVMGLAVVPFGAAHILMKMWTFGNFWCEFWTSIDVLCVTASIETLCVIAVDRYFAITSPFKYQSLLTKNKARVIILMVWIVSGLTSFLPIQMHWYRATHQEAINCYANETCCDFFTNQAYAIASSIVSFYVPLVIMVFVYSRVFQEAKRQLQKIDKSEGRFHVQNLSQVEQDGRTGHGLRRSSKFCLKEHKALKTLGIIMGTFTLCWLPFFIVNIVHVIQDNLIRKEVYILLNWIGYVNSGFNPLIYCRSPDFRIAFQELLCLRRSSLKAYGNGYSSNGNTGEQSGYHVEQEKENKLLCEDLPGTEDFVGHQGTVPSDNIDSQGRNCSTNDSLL
Muscarinic acetylcholine receptor M1 (Homo sapiens), sequence (P11229 whole entry, looked up): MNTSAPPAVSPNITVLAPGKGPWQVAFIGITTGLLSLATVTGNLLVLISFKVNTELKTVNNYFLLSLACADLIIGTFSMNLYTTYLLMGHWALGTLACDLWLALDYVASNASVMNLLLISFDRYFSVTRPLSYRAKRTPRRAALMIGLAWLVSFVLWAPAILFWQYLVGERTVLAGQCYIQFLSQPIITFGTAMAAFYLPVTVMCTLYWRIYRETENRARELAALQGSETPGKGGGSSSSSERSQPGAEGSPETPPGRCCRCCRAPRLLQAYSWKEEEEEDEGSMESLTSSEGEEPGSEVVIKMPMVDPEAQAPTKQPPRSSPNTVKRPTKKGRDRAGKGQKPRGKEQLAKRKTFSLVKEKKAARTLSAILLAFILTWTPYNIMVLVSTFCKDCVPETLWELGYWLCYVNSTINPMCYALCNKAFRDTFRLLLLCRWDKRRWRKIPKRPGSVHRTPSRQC
D(2) dopamine receptor (Homo sapiens), sequence (P14416 whole entry, looked up): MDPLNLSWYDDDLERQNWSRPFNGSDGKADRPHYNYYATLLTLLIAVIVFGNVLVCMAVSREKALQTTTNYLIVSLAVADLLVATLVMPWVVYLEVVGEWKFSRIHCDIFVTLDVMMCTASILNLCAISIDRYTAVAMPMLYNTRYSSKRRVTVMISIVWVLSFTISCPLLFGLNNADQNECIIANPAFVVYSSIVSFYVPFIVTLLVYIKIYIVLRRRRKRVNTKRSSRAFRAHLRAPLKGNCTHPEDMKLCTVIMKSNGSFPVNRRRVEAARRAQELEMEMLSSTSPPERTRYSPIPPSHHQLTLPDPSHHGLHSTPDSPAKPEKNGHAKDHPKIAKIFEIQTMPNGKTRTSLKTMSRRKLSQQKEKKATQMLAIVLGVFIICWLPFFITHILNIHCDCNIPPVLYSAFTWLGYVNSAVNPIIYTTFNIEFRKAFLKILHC
5-hydroxytryptamine receptor 2A (Homo sapiens), sequence (P28223 whole entry, looked up): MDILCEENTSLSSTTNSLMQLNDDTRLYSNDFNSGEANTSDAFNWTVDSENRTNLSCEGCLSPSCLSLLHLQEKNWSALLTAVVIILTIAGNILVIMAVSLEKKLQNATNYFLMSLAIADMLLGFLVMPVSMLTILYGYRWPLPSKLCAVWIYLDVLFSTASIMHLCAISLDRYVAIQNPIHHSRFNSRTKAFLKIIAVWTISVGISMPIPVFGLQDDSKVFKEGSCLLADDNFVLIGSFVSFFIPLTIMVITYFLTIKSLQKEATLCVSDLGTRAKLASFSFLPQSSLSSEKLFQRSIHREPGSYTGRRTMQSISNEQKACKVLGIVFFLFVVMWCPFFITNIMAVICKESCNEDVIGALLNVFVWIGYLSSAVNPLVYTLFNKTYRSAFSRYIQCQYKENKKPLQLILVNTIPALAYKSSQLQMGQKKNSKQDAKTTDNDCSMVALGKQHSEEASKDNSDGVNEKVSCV
Gonadotropin-releasing hormone receptor (Homo sapiens), sequence (P30968 whole entry, looked up): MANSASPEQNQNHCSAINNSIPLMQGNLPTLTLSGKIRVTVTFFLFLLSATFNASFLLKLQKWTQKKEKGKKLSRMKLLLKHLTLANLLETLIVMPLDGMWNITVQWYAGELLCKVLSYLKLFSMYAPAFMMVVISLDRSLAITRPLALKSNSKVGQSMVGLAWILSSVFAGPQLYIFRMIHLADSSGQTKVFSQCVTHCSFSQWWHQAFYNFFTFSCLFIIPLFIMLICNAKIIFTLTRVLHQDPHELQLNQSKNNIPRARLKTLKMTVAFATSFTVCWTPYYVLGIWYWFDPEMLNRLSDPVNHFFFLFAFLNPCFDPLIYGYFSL

C[C@H](NC(CCc1ccccc1)C(=O)O)C(=O)N1CCC[C@H]1C(=O)O (stereo partly specified)
inactive: all assays above

CC(=O)C(=O)CC(C)C
inactive: all assays above

CCCCC(CC)COC(=O)COc1cc(Cl)c(Cl)cc1Cl (stereo unspecified)
inactive: all assays above

CCCCCCOC(=O)CCCCCCCC(=O)OCCCCCC
inactive: all assays above

COc1nccnc1NS(=O)(=O)c1ccc(N)cc1
inactive: all assays above

c1ccc(-c2nc[nH]c2-c2ccccc2)cc1
active: [9] 3.65 µM
inactive: all other assays above

CC1=C(C(=O)O)N2C(=O)[C@@H](NC(=O)[C@H](N)C3=CCC=CC3)[C@H]2SC1
inactive: all assays above

CCCCC(CC)C(=O)OCCOCCOCCOCCOC(=O)C(CC)CCCC (stereo unspecified)
inactive: all assays above

CC(C)Cn1cnc2c1c(=O)n(C)c(=O)n2C
not listed: [17]
inactive: all other assays above

CC(O)CN (stereo unspecified)
inactive: all assays above

COc1cc(N)ccc1C
inactive: all assays above

N#CCCOCCOCCC#N
inactive: all assays above

CCCCN(CCC(=O)OCC)C(C)=O
inactive: all assays above

CCN(CC)CC1CCCCN1CC(=O)N1c2ccccc2C(=O)Nc2cccnc21 (stereo unspecified)
inactive: all assays above

[Ca+2]
inactive: all assays above

COC(C)=O
not listed: [16]
inactive: all other assays above

CCC(C)(CCC(C)C)C(=O)[O-].CCC(C)(CCC(C)C)C(=O)[O-].[Zn+2] (stereo unspecified)
not listed: [16]
inactive: all other assays above

CCCCCCCCCCCCCCC
not listed: [16]
inactive: all other assays above

CCCCCCCC/C=C\CCCCCCCC(=O)OCC
not listed: [16]
inactive: all other assays above

CC(N=C(NC#N)Nc1ccncc1)C(C)(C)C (stereo unspecified)
not listed: [16] | [18]
inactive: all other assays above

CC(C)CCCCCOC(=O)CCCCC(=O)OCCCCCC(C)C
active: [2] 48.6 µM
not listed: [16]
inactive: all other assays above

O=C(O)c1ccc(O)c(O)c1
not listed: [16] | [18]
inactive: all other assays above

C=C[Si](OC)(OC)OC
not listed: [16]
inactive: all other assays above

O=C1NCC2(CCN(CCc3ccccc3)CC2)O1
not listed: [16]
inactive: all other assays above

CN(C)c1ccncc1
not listed: [16]
inactive: all other assays above

COc1ccccc1OCC1CNC(=O)O1 (stereo unspecified)
not listed: [16]
inactive: all other assays above

C=CC(=O)NC(C)(C)C
not listed: [16]
inactive: all other assays above
